# Reference: ChEMBL document CHEMBL3988442, “University of Dundee, Small-Polar-MMV Screening Library” (2021)
# About 13,000 (27%) of roughly 48,000 compounds showed an effect of 50% or more. Some of the results follow.
# Tested on: Wolbachia pipientis
# Experiment: Anti-Wolbachia Cell-Based Screen
# Assay type: functional
# Set-up: scale not given: in the data most compounds retested in dose-response had high values
# Details: 5 µM
row,Compound,Percent Effect [%]
1,NC(=O)c1cnc(NC2CCN(c3ccccc3)CC2)c(Cl)c1,-3.801
2,CC(C)N(C)C(=O)C1=NOC2(CCN(C(=O)c3ccnnc3)C2)C1 (configuration not stated),97.08
3,CCc1nc(CNC(=O)Nc2nc(COC)cs2)cs1,-11.4
4,COCC(=O)N1C[C@@H](C)[C@](O)(C(C)C)C1,101.1
5,O=C(O)C(F)(F)F.O=C(O)C(F)(F)F.O=C(O)C(F)(F)F.c1cc(CN2C[C@@H]3OCCN(CCN4CCCC4)[C@@H]3C2)co1,-5.454
6,Cc1ccccc1CSc1nc(N)cc(N2CCCC(C(N)=O)C2)n1 (configuration not stated),-15
7,COCCC(=O)NCc1ccc(-c2ccccc2C(=O)O)cn1,105.5
8,Cc1nnc2n1CCN(C(=O)c1cnc3c(cnn3CC(C)C)c1)C2,-2.285
9,CCc1noc(CN(CCC2CCCCC2)CC(N)=O)n1,163.4
10,Cc1nc(C2(NC(=O)NCc3cc(C#N)ccc3F)CCCC2)no1,-8.279
11,OCC(O)CSCc1ccc(Cl)cc1Cl (configuration not stated),-1.817
12,Cn1ccc(C(=O)N2CCC(Cc3cccc4ncccc34)CC2)n1,112
13,O=C(NC[C@H]1OC[C@@H](NC(=O)C2CCCC2)[C@@H]1O)c1ccncc1,0
14,COC(=O)c1cccc2nc([C@H]3CCN(Cc4ccccc4C)C3)oc12,0.4423
15,COc1c(C2CCCN2C(=O)c2ccc3c(c2)OCO3)c(C)nn1C (configuration not stated),110.4
16,CCn1ncnc1CN1CCC(CNC(=O)c2cccnc2O)C1 (configuration not stated),102.6
17,COCC(=O)N1CCN(c2ncnc3cccc(F)c23)CC1,0.7263
18,Cc1nc(-c2cc(C(=O)N3CCCN(C)CC3)c3ccccn23)cn1C.O=C(O)C(F)(F)F,-23.06
19,Cc1ccc(C(=O)N2C[C@@H]3CN(c4ncccn4)C[C@@H]3C2)cn1,1.13
20,CNc1cncc(C2CCCN2C(=O)c2ccc3oc(=O)n(C)c3c2)n1 (configuration not stated),-20.51
21,O=C(NC[C@H]1OC[C@@H](NC2CCCC2)[C@@H]1O)C1CCCC1,10.82
22,COCC1c2nnn(CC3CC3)c2CCN1C(=O)N1CCCC1 (configuration not stated),-0.306
23,O=S(=O)(C1CC1)N1CCc2ncnc(-c3ccsc3)c2CC1,-15.04
24,O=C(N1CCCC1)N1CCC2(CC1)COCCN(Cc1cccnc1)C2.O=C(O)C(F)(F)F.O=C(O)C(F)(F)F,-4.319
25,Cc1ccc(CC2COCCN(S(C)(=O)=O)C2)nc1 (configuration not stated),84.13
26,CN(CC1COc2ccccc2O1)C(=O)NCCCn1ccnc1 (configuration not stated),-8.094

row,Compound,Percent Effect [%]
1,O=C(c1cccnc1Oc1ccccc1)N1CCCn2ncnc21,8.828
2,COc1ccccc1OCc1cc(C(=O)N2C[C@@H](C)O[C@@H](C)C2)n[nH]1,-20.33
3,Cc1ccc2c(ccn2CCC(=O)O)c1,-5.722
4,Cc1cc(C2CCCN2C(=O)NCc2ccccn2)on1 (configuration not stated),-32.12
5,CC(=O)Nc1nc(C(=O)NCCOc2cccc(C)c2)cs1,7.237
6,CN1CCN(C(=O)[C@H]2C[C@@H]3CN(c4ncc(F)cn4)C[C@@H]3N2C)CC1.O=C(O)C(F)(F)F.O=C(O)C(F)(F)F.O=C(O)C(F)(F)F,6.01
7,CC(=O)Nc1ccc(C(=O)Nc2cnc3n2CCCC3)c(C)c1,-9.74
8,O=C(Cc1ccccn1)N1C[C@H](OCc2cccnc2)[C@H]2COC[C@H]21.O=C(O)C(F)(F)F.O=C(O)C(F)(F)F,111.5
9,COc1ccc(CN2CCc3c(CNC(=O)CC#N)nn(C)c3C2)cc1.O=C(O)C(F)(F)F.O=C(O)C(F)(F)F,8.44
10,Cc1cc(C(=O)NC2CCCOc3cc(Cl)ccc32)n(C)n1 (configuration not stated),104.1
11,CCCSc1ncc(C2CC(=O)NCc3nc4ccccn4c32)cn1 (configuration not stated),2.221
12,OCC1(Cc2ccc(Cl)cc2)CCN(Cc2ccccc2O)CC1,-3.576
13,CCC(O)CN1CCN(C(=O)c2sccc2C(C)C)CC1 (configuration not stated),113.4
14,CCC(=O)c1ccc(OCC(=O)NC(C)c2nnc(C)[nH]2)cc1 (configuration not stated),8.329
15,CCOc1ccc(CN2CCCC(c3cc4ncccc4[nH]3)C2)cc1 (configuration not stated),111.1
16,Cn1cc(C(C)(O)CNC(=O)c2ccc(Br)s2)cn1 (configuration not stated),0.7525
17,CCc1nccc(CN2CCC(CNC(=O)Nc3ccccc3)C2)n1 (configuration not stated),-10.66
18,COc1ccc(CNC(c2cccc(F)c2)c2cnn(C)c2)cc1 (configuration not stated),4.131
19,COCCSc1ccc(-n2ccnc2)nn1,19.88
20,Cn1cnnc1CN1CCC2(CCCN(C3CCCCC3)C2=O)C1 (configuration not stated),111.9
21,CCc1noc(CN(C)C2CCN(c3sccc3C#N)C2=O)n1 (configuration not stated),0.9243
22,Fc1cnc(N2CCCn3c(nnc3Cn3cccn3)C2)nc1,-21.77
23,CCN(C)C[C@@H]1CN(S(=O)(=O)c2cccc(C#N)c2)C[C@@H]1CO,-4.035
24,CN(C)C(Cn1ccnc1-c1ccccc1C(=O)O)c1ccccc1Cl (configuration not stated),-23.61
25,CNC(=O)c1cccc(CN2CCN(C3=NCC(C)(C)S3)CC2)c1,103.7
26,O=C(c1cn(-c2ccccc2Cl)nn1)N1CCCSCC1,0.4154

row,Compound,Percent Effect [%]
1,Fc1cccc(-c2nnn3c2COC(CNCc2nccs2)C3)c1.O=C(O)C(F)(F)F (configuration not stated),-16.9
2,COc1ncccc1NC(=O)C1CCS(=O)(=O)C1 (configuration not stated),1.624
3,Cc1cccc(N2CC3(CCN(c4nncs4)C3)CC2=O)c1 (configuration not stated),106.3
4,Cc1ccc2[nH]c(-c3cn(C4CCNCC4)nn3)nc2c1C,9.5
5,O=C(O)C(F)(F)F.c1cnc(N2C[C@@H]3COC[C@]3(COCC3CCCC3)C2)nc1,99.14
6,COC(=O)c1ccc(F)c(Cn2nc(C)cc2C)c1,-3.045
7,Cc1nnc(SCCNC(=O)c2cc(S(N)(=O)=O)ccc2F)s1,5.633
8,COC(=O)CC1CCN(C(=O)c2ccc(-n3nnnc3C)cc2)CC1,129.7
9,Cc1nccc([C@H]2C[C@@H]3CCN(S(=O)(=O)N(C)C)C[C@H]3O2)n1,-8.198
10,Cc1nccn1-c1cc(CNC(=O)N2CCSCC2)ccn1,-3.633
11,N#Cc1ccccc1CN1CCC2(CC1)CC(c1ccccc1)C(=O)N2 (configuration not stated),15.31
12,COc1ccc(C[C@H]2CN(c3nnc(C)s3)CC[C@H]2OC)cc1.O=C(O)C(F)(F)F,100.4
13,Cc1nc(COC[C@@]23CCC[C@@H]2CN(Cc2nccs2)C3)cs1.O=C(O)C(F)(F)F,8.352
14,CCN1CCCCC1C(=O)N1CCc2onc(-c3ccc(Cl)cc3)c2C1 (configuration not stated),6.805
15,CN1CCN(c2ccc3ccc(C(=O)N4CCCO4)cn23)CC1.O=C(O)C(F)(F)F,0.4274
16,CSc1ccc(NC(=O)Nc2ccc3c(c2)N(S(C)(=O)=O)CC3)cc1,-6.619
17,CCC[C@@H]1CN(Cc2cc3c(cc2OC)OCCO3)C[C@H]1C(=O)O,-0.5486
18,Cc1nn(C)c(N(C)C)c1CNCc1cccc(CN(C)C)c1.Cl,9.174
19,CN(Cc1ncc(-c2ccccc2)o1)CC1CCCN1c1cccnn1 (configuration not stated),1.26
20,COC(=O)c1ccc2ccn(CC3CCNC3)c(=O)c2c1 (configuration not stated),-6.108
21,Cc1cc(N2CCOC(C)(C(=O)N(C)C)C2)ncn1 (configuration not stated),147.4
22,CN1CCN([C@@H]2CCN(Cc3ccc4cc(F)ccc4n3)C[C@H]2O)CC1,-21.32
23,Cc1c(CNC(=O)NCc2cccc(-n3cncn3)c2)cnn1C,-0.3036
24,Cc1sc2nc(CCN)nc(N3CCS(=O)(=O)CC3)c2c1C,5.115
25,Cc1nc(CN2CCCC(CCc3ccccc3C(F)(F)F)C2)no1 (configuration not stated),-1.662
26,CO[C@@H]1CCN(c2nnc(C)s2)C[C@@H]1Cc1ccccc1.O=C(O)C(F)(F)F,97

row,Compound,Percent Effect [%]
1,CCC(Nc1nccc(C2CCCC2)n1)c1ncccc1C (configuration not stated),-9.409
2,Cc1cnn(CC2CCCN2C(=O)Cc2ccc3c(c2)CCO3)c1 (configuration not stated),96.14
3,Cc1nn(C)c2nc(-c3ccccn3)nc(NCCCOC(C)C)c12,-17.61
4,CCN1C[C@@H]2CN(C(=O)NCc3ccccc3)CCC[C@]2(C(=O)O)C1.O=C(O)C(F)(F)F,-6.91
5,CO[C@H]1C[C@@H]2CN(C(=O)c3cccc4c3OCCO4)C[C@@H]2C1,78.24
6,CCN1CCC(CC(=O)NCC(O)c2cccc(OC)c2)CC1 (configuration not stated),5.929
7,Cc1cccc(CN2CCC(n3cc(CCO)nn3)CC2)c1C,4.105
8,CC(C)(NCc1ccc(C#N)cc1)c1ccc2c(c1)OCO2,0.339
9,C[C@@H]1CN(C2CCN(c3ccccc3F)CC2)CC[C@]1(C)O,-26.42
10,O=C(COCC1CC1)N1CCCC(n2ccnc2)C1 (configuration not stated),8.162
11,CCOCCN1CCN(CC(O)c2cc(Cl)ccc2Cl)CC1 (configuration not stated),18.57
12,CN(C)c1ncc(I)c(C2CCCCN2C)n1 (configuration not stated),140.6
13,Cn1ncc2c1C(COCC1CC1)CN(Cc1nccs1)C2 (configuration not stated),-9.049
14,O=C(c1ccc[nH]1)N1C[C@H]2CC[C@@H]1CN(c1ncccn1)C2,-10.43
15,O=C(NC1CC1)N1Cc2[nH]nc(COc3cccnc3)c2C1.O=C(O)C(F)(F)F,-0.5105
16,CC(=O)N(c1ccc(F)cc1)c1nc(CN2CCCC2C(C)C)cs1 (configuration not stated),-4.339
17,CC(C)NC(=O)N1CCCCCC1C1CCN(c2ncccn2)CC1 (configuration not stated),-15.72
18,CCCc1nnc(NC(C)c2ccc3c(c2)OCCO3)o1 (configuration not stated),16.29
19,Cc1nnc2n1CCN(C(=O)c1cnc3c(cnn3C(C)C)c1)C2,-12.78
20,O=C(c1cn(-c2ccccc2Cl)nn1)N1CCSCC1,139.5
21,CNCc1cn(C2CCN(CCC(C)c3ccccc3)CC2)nn1 (configuration not stated),95.9
22,CCN(CC)C1(Cc2cc(CC(C)C)on2)COC1,-8.16
23,COc1cccc(N2CCN(Cc3ccc(NC(C)=O)cc3)CC2=O)c1,-1.185
24,Cc1cc(C2CCC2)nc(N(C)CCc2ccccn2)n1,10.11
